Assay results from PubChem BioAssay AID2242 (National Center for Advancing Translational Sciences (NCATS), 2010).
Where “and” joins values, the source holds several entries; their conditions need not be identical. Equal values may be shown once. About 720 (0.36%) of roughly 200,000 compounds were called active. Another 8% or so got no clear call; they are omitted. Calls follow the shape of the dose curve; as a rule, active = well fitted activation curve with a large enough effect; inconclusive = small, poorly fitted or top-dose-only effect, or effect the other way, or another doubt; inactive = flat fitted curve, though single readings scatter. The list shows a part of the results.

These compounds were tested against Lysosomal alpha-glucosidase (Homo sapiens) (UniProt P10253) (assay: qHTS Assay for Activators of Human alpha-Glucosidase as a Potential Chaperone Treatment of Pompe Disease). Conditions: purified enzyme, 4-MU-alpha-glucoside fluorescence, 20 min; series mostly up to 76.9 µM.
Outline: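 Compounds titrated up to 77 uM against 4 nM enzyme and 400 uM methylumbelliferyl substrate at room temperature, 20 min, pH 5.0. Basic stop, then 4-methylumbelliferone fluorescence (365/440 nm) normalized to no-enzyme and enzyme controls; Hill-equation AC50.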
Also: nearly all actives have a fitted effect of over 80% in size.
Potency is read from the fitted curve at half-maximal effect.

Potency, active:
O=c1c(-c2nc3ccccc3s2)cccn1Cc1ccc(Cl)c(Cl)c1 28.2 µM
CC(C)Cn1c(-c2cccs2)nc2nc3ccccc3nc21 35.5 µM
Cc1cccc(-n2c3nc(=O)[nH]c(=O)c-3cc3c(C)nn(-c4ccccc4)c32)c1 20 µM
O=c1oc2cc(O)ccc2c2c1CCCC2 35.5 µM
O=c1c(-c2nc3ccccc3s2)cccn1Cc1ccccc1 39.8 µM
N=c1oc2cc(O)ccc2cc1C(=O)Nc1ccccn1 35.5 µM
CC(=O)Nc1cc2c(ccc3ccccc32)oc1=O 25.1 µM
COC(=O)C1=CN(Cc2ccc(OC)cc2)C=C(C(=O)OC)C1c1ccsc1 25.1 µM
O=C(O)C(=O)/C(=C\c1cccc(Cl)c1)c1ccc2ccccc2n1 28.2 µM
COc1ccc(-c2cn3cccnc3n2)cc1 35.5 µM
Cc1cccc(S(=O)(=O)Nc2ccc(-c3nc4ccc(C)cc4s3)cc2)c1 31.6 µM
C=CCn1c(-c2cccs2)nc2nc3ccccc3nc21 35.5 µM
COc1cc2nc(N(C)CCCNC(=O)C3CCCO3)nc(N)c2cc1OC (stereo not given) 35.5 µM
CC(OC(=O)c1cc2c(ccc3ccccc32)oc1=O)c1nc2ccccc2s1 (stereo not given) 28.2 µM
N=c1oc2cc(O)ccc2cc1C(=O)Nc1nc2ccccc2s1 35.5 µM
Cc1cccc(-n2c3nc(=O)[nH]c(=O)c-3cc3c(C)nn(-c4ccccc4)c32)c1C 22.4 µM
COc1cc2nc(N3CCN(C(=O)C4COc5ccccc5O4)CC3)nc(N)c2cc1OC (stereo not given) 39.8 µM
Cc1cccn2c(=O)c3cc(C(=O)NCCCN4CCCC4=O)n(C)c3nc12 35.5 µM
COCCCn1cnc2oc3nc4ccccc4nc3c2c1=O 35.5 µM
CCOC(=O)c1cc2c(ccc3ccccc32)oc1=O 35.5 µM
Cc1ccc(-n2c3nc(=O)[nH]c(=O)c-3cc3c(C)nn(-c4ccccc4)c32)c(C)c1 25.1 µM
COC(=O)C1=CN(Cc2ccc(OC)cc2)C=C(C(=O)OC)C1c1cccs1 25.1 µM
O=c1c(-c2nc3ccccc3s2)cccn1Cc1ccc(Cl)cc1 10 µM
CC1(C)CN(c2ccc(-c3ccnc4ncnn34)cc2)C1=O 28.2 µM
CCc1cc2c3c(c(=O)oc2cc1O)CCCC3 28.2 µM
CC(C)c1cc(NCCCN2CCOCC2)n2c(nc3ccccc32)c1C#N 31.6 µM
C=CCn1c(-c2ccc(OC)cc2)nc2nc3ccccc3nc21 35.5 µM
CC(=O)Nc1cc2ccc(OC(C)=O)cc2oc1=O 35.5 µM
O=C(NCCc1ccccc1)c1cnc2ccccn2c1=O 25.1 µM
Cc1cc(NCCCN2CCOCC2)n2c(nc3ccccc32)c1C#N 31.6 µM
COc1ccc(-c2c(C#N)c(N)nc3c2CCc2ccccc2-3)cc1OC 35.5 µM
CCOC(=O)c1cccc(-n2c(-c3ccc(OC)cc3)nc3nc4ccccc4nc32)c1 5.01 µM
FC(F)(F)Oc1ccc(-c2cn3cccnc3n2)cc1 35.5 µM
Cc1ccc2nc3c(cc(C(=O)NCCCn4ccnc4)n3C)c(=O)n2c1 35.5 µM
Nc1cc(C(=O)O)c(Oc2ccc(Cl)cc2Cl)cc1C(=O)O 35.5 µM
N#Cc1c(C(F)(F)F)cc(-c2cccs2)nc1SCc1cccnc1 35.5 µM
CCC(C)n1c(-c2cccs2)nc2nc3ccccc3nc21 (stereo not given) 35.5 µM
Cc1ccc(-c2cn3cccnc3n2)cc1 35.5 µM
O=C(O)c1cc2c(ccc3ccccc32)oc1=O 35.5 µM
CCCn1c(-c2cccs2)nc2nc3ccccc3nc21 35.5 µM
Cc1ccc(-c2cc(C(=O)NCCCn3ccnc3)c3ccccc3n2)s1 28.2 µM
Cc1ccc(Cn2cccc(-c3nc4ccccc4s3)c2=O)cc1 28.2 µM
Cc1[nH]c2ccccc2c1C(O)CN1CCN(c2cccc(C(F)(F)F)c2)CC1 (stereo not given) 35.5 µM
COc1cc2nc(N3CCN(C(=O)C4CCCO4)CC3)nc(N)c2cc1OC (stereo not given) 35.5 µM and 39.8 µM
COc1cc(=O)n(C)c2cc(N(C)C)ccc12 31.6 µM
O=C(c1cc2c(ccc3ccccc32)oc1=O)N1CCCC1 31.6 µM
Cc1cccn2c(=O)c3cc(C(=O)N4CCN(C(=O)c5ccco5)CC4)n(C)c3nc12 35.5 µM
CC1CN(S(=O)(=O)c2cccc(-c3cn4cccnc4n3)c2)CC(C)O1 (stereo not given) 35.5 µM
COc1ccc(-c2cn3cccnc3n2)cc1Br 35.5 µM
CCCn1c(=N)c(C(=O)NC2CCCC2)cc2c(=O)n3cccc(C)c3nc21 28.2 µM
Fc1ccc(C2=NN(c3ccccc3)C(c3ccco3)C2)cc1 (stereo not given) 35.5 µM
Fc1ccc(-n2c(-c3ccco3)nc3nc4ccccc4nc32)cc1 7.94 µM
CCn1cc(-c2ccnc3cc(C(=O)O)nn23)c(C)n1 39.8 µM
CCCc1cc(=O)oc2c(C)c(O)c(CN3CCCCC3)cc12 17.8 µM
COc1ccc2nc(N3CCOCC3)cc(C)c2c1 39.8 µM
CCCCCn1c(=O)[nH]c2cc(C(=O)O)ccc2c1=O 35.5 µM
Cc1ccc(S(=O)(=O)NC(CC(C)C)C(=O)Oc2ccc3c4c(c(=O)oc3c2)CCC4)cc1 (stereo not given) 35.5 µM
CC(C)Cn1c(N)c(S(=O)(=O)c2cccs2)c2nc3ccccc3nc21 25.1 µM
O=C(Cc1cc(=O)oc2cc(O)ccc12)NCC1CCC(C(=O)O)CC1 (stereo not given) 35.5 µM
Cc1ccccc1-n1c(=O)c(C#N)cc2c(=O)n3ccccc3nc21 35.5 µM
O=c1oc2c(CN3CCN(CCO)CC3)c(O)ccc2cc1-c1ccccn1 31.6 µM
O=c1oc2ccccc2cc1-c1nc2ccccc2o1 31.6 µM
COC(=O)c1ccc2nc(Nc3nc4ccc(F)cc4s3)sc2c1 12.6 µM
COCCOC(=O)C1=C(C)NC2=C(C(=O)CC(C)(C)C2)C1c1cccnc1 (stereo not given) 35.5 µM
C=CCn1c(N)c(C(=O)OCCC)c2nc3ccccc3nc21 35.5 µM
O=C(O)c1cc(-c2cccs2)nc2cc3c(cc12)OCCO3 25.1 µM
CCOc1ccccc1C1C(C(=O)OC)=CN(C)C=C1C(=O)OC 35.5 µM
COc1ccc(/C=C/c2nnc(NC(=O)COc3cccc(C)c3)s2)cc1 31.6 µM
COc1cccc2c(=O)c3c(cnn3C)n(C)c12 31.6 µM
O=C(NC(=S)N(Cc1ccccc1)Cc1ccccc1)C1CCCCC1 39.8 µM
CCOC(=O)c1sc(-c2ccc(OC)cc2)cc1NC(C)=O 28.2 µM
CCOC(=O)C1=CN(CC2CCCO2)C=C(C(=O)OCC)C1c1ccccc1C(F)(F)F (stereo not given) 35.5 µM
COc1ccc2cc3cc(C(=O)NCCN4CCN(c5ccccc5F)CC4)oc3nc2c1 35.5 µM
COc1cc2c(cc1/C=C/C(=O)O)OC(C)C2 (stereo not given) 39.8 µM
CN1c2ccccc2-c2nc3ccccc3n2C1c1cccs1 (stereo not given) 35.5 µM
CC(C)CN(Cc1c(O)ccc2c3c(c(=O)oc12)CCC3)CC(C)C 31.6 µM
CCc1cc(=O)oc2cc(OC(C)=O)cc(OC(C)=O)c12 35.5 µM
CCOC(=O)c1c(C)nc(C)c(C(=O)OCC)c1-c1ccccc1 31.6 µM
Cc1cc(C)c2c(n1)nn1c(NCCN3CCOCC3)cc(C)nc21 28.2 µM
CCc1cc(=O)oc2c(C)c(O)c(CN3CCCCC3)cc12 35.5 µM
CCCCn1nc(C(=O)Oc2ccc3c(C)cc(=O)oc3c2)c2ccccc2c1=O 35.5 µM
Nc1c(C(=O)NCCN2CCOCC2)c2nc3ccccc3nc2n1CCc1ccccc1F 39.8 µM
Cc1cc(C)[n+](-c2ccc(C(C)C)cc2)c2[nH]c(=O)[nH]c(=O)c12 35.5 µM
Cc1cc(C)c2c(n1)nn1c(NCCOCCO)cc(C)nc21 35.5 µM
COC(=O)C1=CN(CC2CCCO2)C=C(C(=O)OC)C1c1cc(OC)c(OC)c(OC)c1 (stereo not given) 35.5 µM
Nc1c(S(=O)(=O)c2cccs2)c2nc3ccccc3nc2n1CCc1ccccc1 31.6 µM
Cc1c(-c2cccc(NC(=O)c3ccco3)c2)nc2ncccn12 35.5 µM
COCCCn1c(CCC(=O)O)ccc1-c1ccc(F)cc1 22.4 µM
CCC(=O)Nc1c(OC(=O)CC)ccc2c(C)cc(=O)oc12 35.5 µM
CN(C)Cc1c(O)ccc2c3c(c(=O)oc12)CCCCC3 35.5 µM
COc1ccccc1NC(=O)CSc1nc2c(sc3ccccc32)c(=O)n1CCN(C)C 35.5 µM
CC1=CN2C(=NC(=O)CC2(C)C(=O)N(CC(=O)NC2CCCC2)c2ccccc2C)C=C1 (stereo not given) 35.5 µM
C=CCNc1oc(/C=C/c2ccccc2)nc1C#N 35.5 µM
Cc1c2c(n3c(nc4ccccc43)c1C#N)N(CCN1CCOCC1)CC2 5.62 µM
N#Cc1c(N)n(CCNC(=O)c2cccs2)c2nc3ccccc3nc12 35.5 µM
